Test results published in PubChem BioAssay AID602243 (Broad Institute, 2012).
The other results are listed elsewhere or left out. A number with no mark means an inactive call. How the calls were made is not given here.

Test: V. cholerae lux activation without autoinducers – BH1578 luxS cqsA deficient, cherry-pick, plate reader, dose response (AID 602243)
Settings: V. cholerae BH1578 lux reporter, luminescence, 6 h; series mostly up to 50 µM; activation: at the top concentration

Going from COc1ccc(CNc2nnnn2C)cc1 to CCCn1nnnc1NCc1ccc(OC)cc1, the “activation” value rises from 0.987% to 1100%.

Going from Cc1cccc(C(=O)OCC(=O)NCC(C)C)c1O to CCc1cccc(C)c1N(C(=O)Cn1c(CO)nc2ccccc21)C(C)COC (centres undefined), the “activation” value falls from 1270% to 0%.

Going from COCCn1nnnc1CN1CCC(NC(=O)Nc2cccc(OC)c2)CC1 to COc1ccc(N(CC(=O)NC2CCCCC2)C(=O)CNC(=O)c2ccco2)c(OC)c1, the “activation” value rises from 0.222% to 0.776%.

Compared with CN(CC(=O)Nc1ccc(OC(F)(F)F)cc1)C(=O)C1CCC1, O=C(Cc1ccc2c(c1)CCCC2)Nc1ccccc1Cl is higher in “activation” value: 2.11% for the first, 20.6% for the second.

Compared with COc1cc(S(=O)(=O)N(Cc2cccs2)C2CC2)ccc1-n1cnnn1, COc1ccc(S(=O)(=O)N2CCN(c3cnccn3)CC2)cc1 is lower in “activation” value: 0.162% for the first, -0.115% for the second.

Compared with CCCn1nnnc1NCc1ccc(CC)cc1, CCC(C)(C)n1nnnc1CN1CCN(c2nc3ccc(C)cc3cc2C#N)CC1 is lower in “activation” value: 4240% for the first, 0.074% for the second.

Compared with CCN(CC)c1nc(-c2ccccc2)cc(C(F)(F)F)c1C#N, Cc1onc(-c2ccccc2)c1C(=O)N1CCOCC1 is higher in “activation” value: 0.082% for the first, 0.2% for the second.

Going from CC(=O)N1CCN(C(=O)c2cc(-c3ccc(Cl)s3)nc3ccccc23)CC1 to O=C(NCCS(=O)(=O)N1CCN(c2ccccc2)CC1)c1ccco1, the “activation” value falls from 0.973% to 0.155%.

Going from NC(=O)c1nsc(C(=O)N(CC(=O)NCc2ccc(F)cc2)Cc2ccco2)c1N to CC1CN(C(=O)COC(=O)c2cccc(NS(=O)(=O)c3ccccc3)c2)CC(C)O1 (centres undefined), the “activation” value falls from 0.105% to 0.085%.

For CCCS(=O)(=O)N1CCCC(C(=O)N2CCN(c3ccccc3)CC2)C1 (centres undefined), the “activation” value was 0.376%.
